Article PMC4336329 (PLoS ONE, 2015)
In all, about 310,000 compounds went through this assay and about 14,000 (4.5%) showed an effect of 50% or more. Effects have a minus sign here. What follows is part of a selection rich in strong results, with near analogues and random picks from the rest.

The compounds below were run against human ether-à-go-go-related gene (hERG) potassium channel (human, UniProt Q12809) (assay: primary screen, population patch clamp on CHO cells stably expressing hERG; higher = less effect of the substance).
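Note: peak tail current of the secondary pulse compared with the same well before compound.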

human ether-à-go-go-related gene (hERG) potassium channel, sequence (Q12809 whole entry, looked up): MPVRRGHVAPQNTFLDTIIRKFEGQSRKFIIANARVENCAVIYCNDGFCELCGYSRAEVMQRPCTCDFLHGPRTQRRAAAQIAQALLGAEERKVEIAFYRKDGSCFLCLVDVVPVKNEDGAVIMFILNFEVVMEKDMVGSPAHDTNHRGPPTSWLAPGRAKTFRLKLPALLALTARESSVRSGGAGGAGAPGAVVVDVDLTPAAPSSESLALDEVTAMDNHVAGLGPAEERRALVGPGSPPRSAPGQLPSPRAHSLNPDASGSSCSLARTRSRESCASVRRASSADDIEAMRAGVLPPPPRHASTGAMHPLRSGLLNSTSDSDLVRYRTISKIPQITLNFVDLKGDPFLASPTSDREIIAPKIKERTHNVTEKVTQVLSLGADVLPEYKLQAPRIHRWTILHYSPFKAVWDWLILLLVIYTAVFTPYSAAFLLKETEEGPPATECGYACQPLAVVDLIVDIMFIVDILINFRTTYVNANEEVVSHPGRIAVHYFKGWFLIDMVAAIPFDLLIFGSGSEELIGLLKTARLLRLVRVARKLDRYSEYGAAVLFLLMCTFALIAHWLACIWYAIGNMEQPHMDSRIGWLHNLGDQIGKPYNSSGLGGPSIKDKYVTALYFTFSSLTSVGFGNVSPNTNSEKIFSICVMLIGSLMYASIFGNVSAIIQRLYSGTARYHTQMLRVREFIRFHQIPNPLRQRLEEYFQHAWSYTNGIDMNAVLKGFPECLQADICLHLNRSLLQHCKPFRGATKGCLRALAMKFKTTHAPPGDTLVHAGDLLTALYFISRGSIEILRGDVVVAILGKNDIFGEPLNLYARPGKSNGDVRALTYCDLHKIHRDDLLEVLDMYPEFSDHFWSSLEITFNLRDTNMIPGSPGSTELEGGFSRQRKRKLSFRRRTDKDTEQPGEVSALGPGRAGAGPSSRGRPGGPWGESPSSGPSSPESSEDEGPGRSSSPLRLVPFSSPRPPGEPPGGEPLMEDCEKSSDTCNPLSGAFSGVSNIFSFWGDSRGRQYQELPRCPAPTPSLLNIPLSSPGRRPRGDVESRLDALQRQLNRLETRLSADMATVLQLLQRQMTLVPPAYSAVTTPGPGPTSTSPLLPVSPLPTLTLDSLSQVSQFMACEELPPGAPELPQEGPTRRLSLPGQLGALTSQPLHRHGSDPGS

SMILES | hERG current change (%, negative = inhibition) at 10uM [%]
COc1ccc(Cc2noc(CN(C)CC3CCN(Cc4ccccc4)CC3)n2)cc1OC | -22.9
CN(C)CCOCCOc1ccc(Cl)cc1Br.O=C(O)C(=O)O | -42.6
CCCOc1ccccc1/C=C1\SC(N2CCCCC2)=NC1=O | -12.3
CCNC(=S)N1CCN(c2nc(CC)nc3sc4c(c23)CCCC4)CC1 | -15.4
CN1CCCCC1CCN1c2ccccc2Sc2ccc(S(C)=O)cc21.O=S(=O)(O)c1ccccc1 (stereo not drawn) | -56
COc1ccc(C2(C)NC(=O)N(CC(=O)Nc3ccc(S(=O)(=O)N4CCCC4)cc3)C2=O)cc1 (stereo not drawn) | -2.91
CCN1CCN(C(C(=O)NC2CCCC2)c2cc3c(cc2[N+](=O)[O-])OCO3)CC1 (stereo not drawn) | -1.51
O=C(CSc1nc2cccnc2n1Cc1ccccc1)N1CCCC1 | -63.7
COc1cccc(NC(=O)CCN2C(=O)c3cccc([N+](=O)[O-])c3C2=O)c1 | -3.85
COc1cc(CN2CCC(n3nccc3NC(=O)CCCc3ccccc3)CC2)ccc1F | -66.5
CC(=O)N(CCC(Cc1ccccc1)c1ccco1)Cc1ccco1 (stereo not drawn) | -28.4
CCOC(=O)C1=C(CN2CCCCCC2)NC(=O)NC1c1ccc2c(c1)OCO2 (stereo not drawn) | -48.2
Cc1c(CC(=O)O)c(=O)oc2c(C)c(OCc3c(F)cccc3Cl)ccc12 | 5.53
O=C(c1ccc(-n2cnnn2)cc1)N1CCCCC1 | -24.1
CC(=O)n1cc(N(C(=O)CCl)c2ccc([N+](=O)[O-])cc2)c2ccccc21 | -57.1
O=C(c1ccc(C#Cc2ccccc2)o1)N1CCN(c2ccccn2)CC1 | -6.76
CCOC(=O)C1CCN(C(=O)Cn2nc(CC)n3cccc3c2=O)CC1 | -0.254
COc1ccc(C(CC(=O)O)NC(=O)COc2ccc(C)cc2)cc1OC (stereo not drawn) | 15.2
CN(C)P(=O)(NC(=O)c1cccn1C)N(C)C | 47.3

SMILES | hERG current change (%, negative = inhibition) at 10uM [%]
COc1ccc(Cl)cc1NC(=O)COC(=O)CCCC1=NS(=O)(=O)c2ccccc2N1 | 21.4
COCCN(CCOC)c1nc(-c2ccc(C)cc2)nc2ccccc12.Cl | -65.4
COc1ccc(CN2CCN(S(=O)(=O)c3ccc(F)cc3)CC2)cc1OC.O=C(O)C(=O)O | 7.33
CN(c1ccc(OCC(=O)O)cc1)S(=O)(=O)c1ccc2ccccc2c1 | 16.1
Cl.OC(COc1ccccc1)CN1CCN(CC(O)COc2ccccc2)CC1 (stereo not drawn) | -61.7
CC(C)(C)NC(=O)/C(=C\C=C\c1ccccc1)NC(=O)c1ccc([N+](=O)[O-])cc1 | -35.1
O=C(CSc1nc(=O)n(CCCN2CCOCC2)c2c1CCCC2)Nc1ccc(F)c(F)c1 | -58
O=C(CCCCn1c(=O)[nH]c2ccccc2c1=O)N1CCN(c2cccc(C(F)(F)F)c2)CC1 | -56.1
CCN(Cc1ccccc1)S(=O)(=O)c1cc(C(=O)NCCCN(C)C)ccc1OC | -50.3
Cc1cc2oc(C(=O)Nc3c(C)n(C)n(-c4ccccc4)c3=O)c(C)c2cc1C | -24
CN(Cc1ccccc1)S(=O)(=O)c1ccc(Cl)c(C(=O)NCc2ccc3c(c2)OCO3)c1 | 5.48
COc1ccc(CNC(=S)NCc2ccc(F)cc2)cc1 | -23.5
O=C(c1cc(F)ccc1F)C1CCCN(CCCc2ccccc2)C1 (stereo not drawn) | -73.2
Cc1ccc(CNC(=O)C2CCN(S(=O)(=O)N3CCCCC3)CC2)cc1 | -11.4
Cc1ccc2ccc3cccc4ccc1c2c34 | 14
Clc1ccc(CO/N=C/c2cccs2)cc1 | 12.4
COP(=O)(OC)/C(C=O)=N/Nc1ccc([N+](=O)[O-])cc1 | -36.3
COc1cccc(-n2c(=S)sc3c(=O)n(-c4ccccc4C)c(SCC(=O)O)nc32)c1 | 16.5
COc1ccc(N(CC(=O)NCc2ccccc2)S(=O)(=O)c2c(C)n[nH]c2C)cc1 | -35.6

SMILES | hERG current change (%, negative = inhibition) at 10uM [%]
COC(CNC(=O)CCc1c(C)nc2c(-c3ccc(F)cc3)c(C)nn2c1C)OC | -21.8
CC(=O)c1ccc(NC(=O)C2CC(c3ccc(F)cc3)=NO2)cc1 (stereo not drawn) | -6.78
CCc1ccc(OCC(=O)N(C)C)c(Br)c1 | -7.33
CCCCCCCNC(=O)C1(CC2CC(c3cccc(Br)c3)=NO2)CCNCC1 (stereo not drawn) | -70.3
O=C1NC(=O)/C(=C\c2ccccc2OCc2cccc([N+](=O)[O-])c2)N1 | -5.66
CC1Cc2ccccc2N1C(=O)CSc1nnc2c(n1)[nH]c1ccc(F)cc12 (stereo not drawn) | 12.6
CCOC(=O)c1cn(CC(=O)Nc2ccc(OC)cc2OC)nn1 | 9.07
Cc1ccccc1-n1nc2c(c1NC(=O)c1ccc3c(c1)OCO3)CS(=O)(=O)C2 | -17.6
CSCCCN1CCCC(CO)(Cc2ccccc2F)C1 (stereo not drawn) | -38.3
O=C(COc1ccc2c3c(c(=O)oc2c1)CCC3)NCC(O)c1ccccc1 (stereo not drawn) | 11.5
CCOC(=O)C(C)Sc1nnc(CSc2nc3nc(C)cc(C)n3n2)o1 (stereo not drawn) | 9.3
CCOc1ccc(OCC(O)CN2CCN(S(=O)(=O)c3cccc(C(F)(F)F)c3)CC2)cc1.O=C(O)C(=O)O (stereo not drawn) | 13.7
COC(=O)c1ccc(C23CC4(C2)[C@H](CN(C)[C@@H]4c2ccccc2)C3c2ccc(Cl)nc2)cc1 (stereo partly drawn) | -28
COc1cc(/C=N/NC(=O)c2cc(C3CC3)[nH]n2)ccc1O | -12.7
COc1ccccc1CNC1CCN(Cc2ccccc2)CC1 | -3.89
O=C(C[n+]1cc(Br)cc2ccccc21)c1ccc(F)cc1.[Br-] | -41.6
CN1C(=O)C(C)(C)c2cc(S(=O)(=O)N3CCCC(C(=O)Nc4ccc(Cl)cc4)C3)ccc21 (stereo not drawn) | -9.27
CCC(=O)c1ccc(OCC(O)Cn2nc(C)cc2C)cc1 (stereo not drawn) | -7.44
CC(=O)Nc1ccc(S(=O)(=O)Nc2nc3ccccc3nc2Nc2ccccc2)cc1 | 10.3
